Results as given in PubChem BioAssay AID1053173 (Broad Institute, 2014).
The campaign covered roughly 1,500 compounds. About 390 (26%) were called active. The rule behind the calls is not given here. The list is a sample of the results. Results with a measured potency or affinity are listed apart.

Each compound was assayed against Histone-lysine N-methyltransferase NSD2 (Homo sapiens) (UniProt O96028) (assay: NSD2 methyltransferase inhibitors, dose response, biochemical, AlphaScreen, cherry-picked samples (AID 1053173;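 note: 0% = neutral control wells and -100% = positive control wells on each plate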)). Conditions: NSD2 H4 peptide methylation, 120 min; series mostly up to 10 µM; activity change, negative = inhibition: at the top concentration.
Sequence of Histone-lysine N-methyltransferase NSD2 (Homo sapiens) (O96028 whole entry, looked up): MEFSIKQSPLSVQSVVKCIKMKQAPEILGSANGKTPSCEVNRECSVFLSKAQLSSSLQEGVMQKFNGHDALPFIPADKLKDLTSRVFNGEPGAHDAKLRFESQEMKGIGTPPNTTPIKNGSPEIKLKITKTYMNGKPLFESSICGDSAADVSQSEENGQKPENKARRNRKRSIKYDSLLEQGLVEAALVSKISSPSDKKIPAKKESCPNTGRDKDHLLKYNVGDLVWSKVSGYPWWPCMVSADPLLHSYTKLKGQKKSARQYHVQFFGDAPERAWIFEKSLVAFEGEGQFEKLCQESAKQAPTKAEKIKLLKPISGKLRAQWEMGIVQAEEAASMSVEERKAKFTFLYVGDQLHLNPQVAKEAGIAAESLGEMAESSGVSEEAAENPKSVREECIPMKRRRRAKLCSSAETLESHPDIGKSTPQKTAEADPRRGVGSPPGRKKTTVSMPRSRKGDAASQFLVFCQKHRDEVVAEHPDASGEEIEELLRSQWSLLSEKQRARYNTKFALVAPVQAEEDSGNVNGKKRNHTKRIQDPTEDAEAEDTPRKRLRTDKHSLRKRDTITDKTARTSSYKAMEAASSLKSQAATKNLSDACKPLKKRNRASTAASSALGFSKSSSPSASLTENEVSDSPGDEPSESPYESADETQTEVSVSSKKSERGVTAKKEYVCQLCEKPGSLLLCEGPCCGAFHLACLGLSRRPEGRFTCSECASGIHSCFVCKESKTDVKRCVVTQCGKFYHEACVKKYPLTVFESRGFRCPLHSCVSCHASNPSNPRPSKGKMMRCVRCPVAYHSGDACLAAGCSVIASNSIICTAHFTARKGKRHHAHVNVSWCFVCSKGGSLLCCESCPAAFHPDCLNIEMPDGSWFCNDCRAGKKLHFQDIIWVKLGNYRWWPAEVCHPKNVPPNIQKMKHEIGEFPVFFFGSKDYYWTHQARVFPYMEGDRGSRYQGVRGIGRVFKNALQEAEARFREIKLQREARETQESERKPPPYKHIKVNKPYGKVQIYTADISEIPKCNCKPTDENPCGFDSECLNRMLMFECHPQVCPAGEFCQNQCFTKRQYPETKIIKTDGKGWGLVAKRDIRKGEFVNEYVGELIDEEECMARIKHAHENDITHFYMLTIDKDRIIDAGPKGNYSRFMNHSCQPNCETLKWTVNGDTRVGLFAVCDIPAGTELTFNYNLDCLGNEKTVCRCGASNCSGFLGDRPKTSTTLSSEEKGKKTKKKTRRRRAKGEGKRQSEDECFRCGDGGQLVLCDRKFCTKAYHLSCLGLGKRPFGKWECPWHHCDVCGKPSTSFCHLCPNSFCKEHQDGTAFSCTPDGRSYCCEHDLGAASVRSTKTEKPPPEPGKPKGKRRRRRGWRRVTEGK

Row | SMILES | activity change, negative = inhibition
1 | O=C(NC1=NCCS1)c1csc2ccccc12 | 3.99% (inactive)
2 | O=C(Nc1cc(C(F)(F)F)ccc1N1CCCC1)C1CC(=O)N(Cc2ccccc2)C1 (stereo not given) | -0.7% (inactive)
3 | Cc1cc(C)c(NC(=S)N(C)C)cc1C | 6.18% (inactive)
4 | COc1ccc(C2/C(=C(\O)c3cccc(OC)c3)C(=O)C(=O)N2c2ccccn2)cc1 (stereo not given) | -2.01% (inactive)
5 | COc1ccc(C(=O)N[C@H](C(=O)NCc2ccc(C)cc2)C(C)C)cc1 | -3.5% (inactive)
6 | Cc1ccc(C)c(S(=O)(=O)N2CCCOC2CNC(=O)C(=O)NCc2cccnc2)c1 (stereo not given) | -1.12% (inactive)
7 | Nc1c2c(=O)[nH]c(O)cc2nn1-c1ccccc1 | -2.54% (inactive)
8 | COc1ccc(OC)c(C(=O)Nc2c(O)ccc3ccccc23)c1 | 0.436% (inactive)
9 | O=c1[nH]c(CN2CCCCC2)ccc1O | -3.02% (inactive)
10 | Cc1cc(=O)n2[nH]c(-c3ccco3)nc2n1 | -15.9% (inactive)
11 | Cc1onc(-c2c(Cl)cccc2Cl)c1C(=O)ONC(=O)c1cc(C(F)(F)F)cc(C(F)(F)F)c1 | 5.31% (inactive)
12 | O=[N+]([O-])c1ccc(-c2cccnc2)cc1 | -0.274% (inactive)
13 | O=c1c2ccc([N+](=O)[O-])cc2sn1-c1ccccc1 | -8.02% (inactive)
14 | CCOc1ccccc1NCc1nnc(-c2ccccc2)o1 | 1.86% (inactive)
15 | O=C(c1cc(-c2ccc(Cl)c(Cl)c2)on1)N1CCCCCC1 | 3.26% (inactive)
16 | COc1ccc(C)cc1S(=O)(=O)Nc1ccccc1C | 2.58% (inactive)
17 | O=[N+]([O-])c1ccc(N(CC(O)CN2CCCCC2)S(=O)(=O)c2ccccc2)cc1 (stereo not given) | 2.36% (inactive)
18 | O=S(=O)(c1ccc2c(c1)nc1n2CCC1)N1CCOCC1 | -0.647% (inactive)
19 | CCCc1nc2sc3ccccc3c(=O)c2c(=O)n1Cc1ccccc1 | -0.876% (inactive)
20 | COc1ccc(CCNc2c([N+](=O)[O-])ncn2C)cc1OC | 4.09% (inactive)
21 | CCOc1ccccc1N(CC(=O)NCCc1ccc(OC)c(OC)c1)S(=O)(=O)c1ccccc1 | 0.589% (inactive)
22 | COCc1[nH][nH]c(=O)c1C=NCC(=O)OC | -0.914% (inactive)

Row | SMILES | activity change, negative = inhibition
23 | N=C1C(c2nc(-c3ccc(F)cc3)cs2)=C(O)CN1Cc1ccc(Cl)cc1 | 0.005% (inactive)
24 | CC(C)(C)c1[nH]nc2c1C(C1C=CCCC1)C(C#N)=C(N)O2 (stereo not given) | 0.027% (inactive)
25 | O=C(NC1CCCCC1)c1ccc(S(=O)(=O)NCc2ccco2)cc1 | -4.03% (inactive)
26 | Cn1c(=O)c2c(-c3ccccc3)n(Cc3cccnc3)cc2n(C)c1=O | -1.34% (inactive)
27 | CCOC(=O)c1c(C)[nH]c(C(=O)NCCN2CCOCC2)c1C | -4.3% (inactive)
28 | O=C(CCCN1C(=O)/C(=C/c2cccs2)SC1=S)Nc1ccc(O)c(C(=O)O)c1 | -19.5% (inactive)
29 | O=C(CCCN1C(=O)/C(=C/c2ccccc2)SC1=S)Nc1ccc(C(=O)O)c(O)c1 | -8.83% (inactive)
30 | N=c1c(C(=O)NCc2ccco2)cc2c(=O)n3ccccc3nc2n1C1CCCC1 | -4.02% (inactive)
31 | COc1cccc(CN2CCC(Oc3ccc(C(=O)N4CCCCC4)cc3)CC2)c1O | -5.73% (inactive)
32 | Cc1ccc(NC(=O)CN(C)CCOc2ccccc2)c([N+](=O)[O-])c1 | -3.45% (inactive)
33 | CN1CCN(/N=C/c2nc(-c3ccccc3Cl)n3ccccc23)CC1 | 2.35% (inactive)
34 | Cn1c(SCc2ccccc2C#N)nc2ccccc2c1=O | -0.012% (inactive)
35 | COc1cn(-c2ccccc2)nc1C(=O)NCc1ccccc1 | -3.17% (inactive)
36 | C=CCSc1nnc(-c2ccc(Cl)cc2Cl)o1 | 5.59% (inactive)
37 | CCOC(=O)C1=CN(c2cccc(F)c2)C=C(C(=O)OCC)C1c1cc(OC)c(O)c([N+](=O)[O-])c1 | -7.24% (inactive)
38 | CCC1CC(CSc2ncn[nH]2)OC1=O (stereo not given) | 0.746% (inactive)
39 | COc1ccccc1CNC(=O)C(NC(=O)Nc1ccccc1)C(C)C (stereo not given) | -3.7% (inactive)
40 | CC(C)(C)/C=N/NC(=O)CNC(=O)c1ccc2c(c1)OCCO2 | 1.14% (inactive)
41 | CS(=O)(=O)N(CC(=O)NCc1ccco1)c1ccc2c(c1)OCO2 | -3.9% (inactive)
42 | COc1cc(NC(=O)COC(=O)CNC(=O)c2ccc(C)cc2)c(C)cc1[N+](=O)[O-] | -3.2% (inactive)
43 | S=C(Nc1ccc2nsnc2c1)N1CCCC1 | -6.84% (inactive)
44 | Fc1ccc(NC(=S)Nc2ccc3nccnc3c2)cc1 | 2.33% (inactive)

Row | SMILES | activity change, negative = inhibition
45 | CCOc1ccc(NC(=S)N2CCC(NC(=O)C3CCCCC3)CC2)cc1 | 0.233% (inactive)
46 | Cc1ccc(NC(=S)Nc2cccc3cnccc23)cc1 | -5.24% (inactive)
47 | CCc1ccc(NC(=S)Nc2cccc3cnccc23)cc1 | -1.42% (inactive)
48 | COc1cc(/C=N/N2CCN(C3c4ccccc4-c4ccccc43)CC2)cc(OC)c1OC | -4.53% (inactive)
49 | Cc1ccc(CSc2nc3c(c(=O)[nH]2)C(c2ccncc2)C2=C(CCCC2=O)N3)cc1 (stereo not given) | -4.75% (inactive)
50 | CC(=O)c1cccc(NC(=O)c2csc(-n3nc(C)cc3C(F)(F)F)n2)c1 | 3.13% (inactive)
51 | CCCC(C(=O)NC(C)(C)C)N(CC1CCCO1)C(=O)CNS(=O)(=O)c1ccc(F)cc1 (stereo not given) | -3.4% (inactive)
52 | CC(=O)Nc1ccc(SCCC2CCCCN2C)cc1 (stereo not given) | -0.85% (inactive)
53 | CCOc1ccc(-n2cnc3sc4c(c3c2=O)CCCC4)cc1 | 0.365% (inactive)
54 | C[N+](C)(C)CCC(=O)N1C/C(=C/c2ccccc2)C(=O)/C(=C\c2ccccc2)C1 | -3.58% (inactive)
55 | O=C(CN1C(=O)c2ccc([N+](=O)[O-])cc2C1=O)Nc1nnc(C2CC2)s1 | 4.34% (inactive)
56 | Cc1ccc(NC(=O)c2cc([N+](=O)[O-])ccc2NCc2cccnc2)cc1Cl | -5.31% (inactive)
57 | CC(=O)N1CCc2cc(Br)cc(S(=O)(=O)NCCCN(C)Cc3ccccc3)c21 | -2.14% (inactive)
58 | CN1CCC(=NNC(=O)c2cn(-c3ccccc3)nc2-c2ccccc2)CC1 | 0.308% (inactive)
59 | Cc1ccccc1-c1noc(C23CC4CC(CC(C4)C2)C3)n1 | 4.84% (inactive)
60 | CCOC(=O)C1CCCN(C(=O)c2ccc(OC(C)=O)cc2)C1 (stereo not given) | 0.226% (inactive)
61 | Cc1nnc(Sc2cc(NCCO)c([N+](=O)[O-])c3nonc23)s1 | 0.095% (inactive)
62 | CC(C)CNC(=O)c1cnn2c(C(F)(F)F)cc(C(F)(F)F)nc12 | -1.7% (inactive)
63 | Nc1c(Br)cc(Br)c2c1[nH]c(=O)c1ccccc12 | -9.35% (inactive)
64 | CCOc1cc(N2CCOCC2)c(OCC)cc1NC(=O)c1cnccn1 | -2.35% (inactive)
65 | COc1cc(/C=N/n2c(C)nnc2C)cc(OC)c1OC | -1.56% (inactive)
66 | O=C(c1ccccc1OCc1ccccc1Br)N1CCN(c2ncccn2)CC1 | 1.96% (inactive)

Row | SMILES | activity change, negative = inhibition
67 | CSc1nnc(-c2ccco2)c(-c2ccco2)n1 | -10.2% (inactive)
68 | N#Cc1ccc(-c2ccco2)nc1SCc1ccccc1 | -2.11% (inactive)
69 | CCOC(=O)CC(NS(=O)(=O)c1ccc2[nH]cc(C(=O)O)c(=O)c2c1)c1ccc(OCC)c(OC)c1 (stereo not given) | -7.85% (inactive)
70 | O=C(/C=C/c1ccc(OCCCF)cc1)N1CCN(Cc2ccccc2)CC1 | -3.48% (inactive)
71 | CN1C(=O)C(=O)/C(=C(/O)c2ccccc2)C1c1ccccc1 (stereo not given) | -2.62% (inactive)
72 | CCn1c(SC(=O)NC2CCCCC2)nnc1-c1cccs1 | 6.57% (inactive)
73 | Cc1cc(C)c(NC(=O)C2CC(=O)N(c3ccc4c(c3)OCCO4)C2)c(C)c1 (stereo not given) | -2.35% (inactive)
74 | C/[N+]([O-])=C1\Cc2ccccc2C1=O | 1.15% (inactive)
75 | Cc1cc(C)nc(N2CCC(C(=O)N(C)CCc3ccccc3)CC2)n1 | -0.983% (inactive)
76 | O=C(CN(C(=O)c1csnn1)c1cccc2ccccc12)NCc1ccccc1 | 1.06% (inactive)
77 | Cc1cc(C(=O)COC(=O)c2n[nH]c3ccccc23)c(C)n1C | -2.21% (inactive)
78 | O=C(NCCCn1ccnc1)C1CCN(S(=O)(=O)c2ccc(F)cc2)CC1 | -3.94% (inactive)
79 | CC(=O)Nc1ccc(S(=O)(=O)NCCSCc2ccc(Cl)cc2Cl)cc1 | 0.56% (inactive)
80 | CC(C)NCC#CCOc1ccc(Cl)cc1 | -11.6% (inactive)
81 | COC(=O)c1ccc(-n2nnnc2SCC(=O)NCc2cccc(C(=O)O)c2)cc1 | 1.21% (inactive)
82 | O=C(NCc1ccco1)c1scc2c1OCCO2 | -1.63% (inactive)
83 | CC(C)(C)NC(=O)C(c1ccco1)N(C(=O)Cn1nnc(-c2ccc(F)cc2)n1)c1ccccc1F (stereo not given) | 3.9% (inactive)
84 | O=C(c1ccccc1)c1cc2ccccc2oc1=O | 0.833% (inactive)
85 | Cc1cc(=O)oc(C)c1C(=O)OCC(=O)c1ccccc1 | 1.53% (inactive)
86 | COc1ccc(N2CCOCC2)c(NC(=O)c2ccc3c(c2)OCO3)c1 | -3.97% (inactive)
87 | CCOc1cc2c(C#N)c(N3CCOCC3)nc(N)c2c(N)n1 | -0.342% (inactive)
88 | CCC1Cc2c(nc(N)c3c(N)nc(N4CCOCC4)c(C#N)c23)O1 (stereo not given) | -3.29% (inactive)

Row | SMILES | activity change, negative = inhibition
89 | CC(C)n1c(NCc2nc3ccccc3n2C)nc2ccccc21 | -0.542% (inactive)
90 | CCc1ccc(N2C(=O)C3C(C2=O)N2CCCN2C3c2ccccc2)cc1 (stereo not given) | 3.23% (inactive)
91 | COc1cc(/C=C2\C(=O)ON=C2c2ccccc2)cc(Cl)c1O | -10.3% (inactive)
92 | O=C1C(=Cc2ccco2)CCC1=Cc1ccco1 | -10.4% (inactive)
93 | COc1ccc(CNC(=O)CCCN2C(=O)NC3(CCCC3)C2=O)cc1 | 4.98% (inactive)
94 | COc1ccc(NC(=O)Cn2nnc(C(=O)NCCc3ccc(OC)c(OC)c3)c2N)cc1 | -1.57% (inactive)
95 | Cc1ccc(S(=O)(=O)N2CCCCC2CCNC(=O)C(=O)Nc2ccccc2F)cc1 (stereo not given) | 2.31% (inactive)
96 | CC(=O)N(C)c1ccc(N=Nc2c(C)[nH]n(C(N)=S)c2=O)cc1 | -3.77% (inactive)
97 | NS(=O)(=O)c1ccc(N/N=C/c2ccncc2)cc1 | -3.56% (inactive)
98 | COC(=O)[C@H](Cc1ccccc1)NC(=O)Nc1ccc(S(N)(=O)=O)cc1 | -1.38% (inactive)
99 | CCCCNC1=CC(=O)C(=O)c2ccccc21 | -12.7% (inactive)
100 | O=C(CSc1nc(SCC(=O)NCc2ccccc2)n(-c2ccccc2)n1)NCc1ccccc1 | -1.26% (inactive)
101 | COc1ccc(C(=O)Nc2c3c(nn2-c2ccc(Cl)cc2)CS(=O)(=O)C3)cc1 | -0.12% (inactive)
102 | CC(=O)N1C2CCCCC2S[C@H]2CCCCC21 (stereo not given in full) | 1.03% (inactive)
103 | O=C(NCc1ccco1)Nc1cccc([N+](=O)[O-])c1 | -2.52% (inactive)
104 | CCCCc1nc2cc(C(=O)N3CCC(O)CC3)ccc2o1 | -1.24% (inactive)
105 | O=C(NC(c1ccc(Cl)cc1)c1cc(Cl)c2cccnc2c1O)c1cccnc1 (stereo not given) | -3.15% (inactive)
106 | CCCn1c(C)nc2c(c1=O)c1nc3ccccc3nc1n2-c1ccccc1 | 3.1% (inactive)
107 | Cn1c(=O)c(-c2ccccc2)nc2ccccc21 | 10.3% (inactive)
108 | CC(=O)Nc1ccc(N(C(=O)CNC(=O)c2ccco2)C(C(=O)NCC2CCCO2)c2ccccc2)cc1 (stereo not given) | 0.85% (inactive)
109 | CCN(CC)S(=O)(=O)c1cccc(-c2nnc(SCCCC(=O)c3ccc(F)cc3)o2)c1 | 3.87% (inactive)
110 | Cc1[nH]n(-c2ccccc2)c(=O)c1N=Nc1ccccc1C(=O)N1CCCCC1 | -7.67% (inactive)
